PubChem BioAssay (NCI)
Compounds without any hit were thinned out: in the full panel of roughly 83,000, 20% have a hit.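 Note: values are percent growth. 100 is the growth of untreated cells, values between 100 and 0 indicate rising inhibition; between -100 and 0 indicates cell death.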 Activity calls are given as the source filed them. Rule for the calls: active = growth percent below 10; inactive = the rest.

These compounds were tested on NCI-H322M lung (assay: NCI-60 one-dose screen, 48 h (100 = growth as untreated, 0 = no growth, -100 = all killed)). Conditions: 10 µM unless noted.
With `Fc1ccc(-c2nnc(-c3c(-c4ccc(F)cc4)nc4ncccn34)o2)cc1` the growth was 105% (inactive). For `S=c1[nH]nc2sc3ccccc3n12`, the growth was 125% (inactive). With `Clc1ccc2nc(Cl)c3ccccc3c2c1` the growth was 37.6% (inactive). In the case of `CCOC(Cc1c(N)[nH]c(=S)[nH]c1=O)OCC`, the growth is reported as 98.9% (inactive). `COc1ccc(-c2nnc(COc3ccc(NC(=O)Nc4cc(C(F)(F)F)cc(C(F)(F)F)c4)cc3F)o2)cc1` was tested, and the growth was 23.4% (inactive). `Clc1cccc(Cc2cn3cc(-c4ccccc4)nc3s2)c1` was tested, and the growth was 63.5% (inactive). With `ClC1=C(Cl)C(Cl)=C(Cl)C1=C/C=C/c1ccccc1` the growth was -27.8% (active). With `O=[N+]([O-])c1cnc(Sc2ccncn2)c([N+](=O)[O-])c1` the growth was 108% (inactive). `O=C(N1CCC(CN=c2cc3n(-c4ccc(Cl)cc4)c4ccccc4nc-3cc2Nc2ccc(Cl)cc2)CC1)N1CC1` was tested, and the growth was -54.3% (active). With `COc1cc(/C=C2\CCC/C(=C\c3ccc(OCC4CO4)c(OC)c3)C2=O)ccc1OCC1CO1` (configuration not stated) the growth was 85.1% (inactive). In the case of `COc1ccc(-n2nnc(C(=O)O)c2-c2cc(OC)c(OC)c(OC)c2)cc1`, the growth is reported as 108% (inactive). For `Nc1nc(N)c([N+](=O)[O-])c(=O)[nH]1`, the growth was 104% (inactive). `Oc1[nH]c2ccccc2c1/C=c1/ccc2c(c1)N=C(c1cc(F)cc(F)c1)N=2` was tested, and the growth was 83.1% (inactive). For `O=c1ccn(C2CCCO2)c(=O)[nH]1` (configuration not stated), the growth was 117% (inactive). For `COc1ccc2nc3cc(Cl)ccc3c(Nc3cc(C(C)C)c(O)cc3C)c2c1`, the growth was 51.5% (inactive). With `COc1ccc(-c2cnnn2-c2cc(OC)c3c(c2)OCO3)cc1` the growth was 42.8% (inactive). With `CC1=CC(=O)C(C(C)=Nc2ccccc2Cl)C(=O)O1` (configuration not stated) the growth was 121% (inactive). With `O=[P@@]1(c2ccccc2)O[C@H](COCc2ccccc2)[C@@H](OCc2ccccc2)[C@H](OCc2ccccc2)[C@H]1NCc1ccccc1` the growth was 47.9% (inactive). With `COc1ccc(-c2noc(N)c2-c2cc(OC)c3c(c2)OCO3)cc1` the growth was 57.5% (inactive). `CN(C)c1nc(-c2ccco2)n2nc(-c3ccco3)cc2n1` was tested, and the growth was 94% (inactive). For `COc1cccc(C2C(C#N)=C(N)Oc3cc(OC)ccc32)c1` (configuration not stated), the growth was 32.6% (inactive). In the case of `c1cnc2ccc3ncccc3c2c1`, the growth is reported as 117% (inactive). For `O=C(c1ccccc1)c1ccco1`, the growth was 105% (inactive). With `CCOC(=O)C1=NN(c2ccc(Cl)cc2)C2C3N(c4ccc(Cl)cc4)N=C(C(=O)OCC)N3c3ccccc3N12` (configuration not stated) the growth was 98.5% (inactive). With `Cc1cc(NC(=O)c2ccc(N)cc2)ccc1N=Nc1ccc2c(O)c(N=Nc3ccc(Cl)c(S(=O)(=O)O)c3)c(S(=O)(=O)O)cc2c1` the growth was 62.5% (inactive). For `O=C(Nc1cccc(C(F)(F)F)c1)Nc1ccc(OCc2nnc(-c3ccc(Cl)cc3)o2)c(F)c1`, the growth was 86.5% (inactive). For `CCN1C(=O)c2ccc3c4c(ccc(c24)C1=O)C(=O)N(CCCNCc1ccccc1OC)C3=O`, the growth was -31.6% (active). In the case of `C=C1c2c(C)nn(-c3ccc(C#CCOC4OC(CO)C(O)C(O)C4O)cc3)c2N(C)C23C[C@H]1C1(C)c4c(C)nn(-c5ccc(C#CCOC6OC(CO)C(O)C(O)C6O)cc5)c4N(C)C(C)(C[C@H]12)C3` (some centres not stated), the growth is reported as 1.68% (active). `O=C(Nc1ccc(OCc2nnc(-c3ccccc3)o2)c(F)c1)Nc1ccc(Cl)c(C(F)(F)F)c1` was tested, and the growth was 28.8% (inactive). With `O=C(/C=C/c1ccccc1Cl)c1ccc(O)cc1` the growth was 89.5% (inactive). For `O=C(Nc1ccncc1)C(=O)c1cn(S(=O)(=O)c2cccc(F)c2)c2ccccc12`, the growth was 101% (inactive). In the case of `COc1cc(/C=C/C(=O)c2ccc(F)cc2)ccc1OCCCCCOc1cc2c(cc1OC)C(=O)N1CCCC1C=N2` (configuration not stated), the growth is reported as -2.96% (active). With `O=C(/C=C/c1ccc(O)c(O)c1)N1CCN(c2ccc(Cl)cc2)CC1` the growth was 85.1% (inactive). For `O=C(OCCBr)c1ccc(Cl)c([N+](=O)[O-])c1`, the growth was 28.6% (inactive). In the case of `COc1ccc2c(c1)/C(=C\c1c[nH]c3ccc(F)cc13)C(=O)N2`, the growth is reported as 75.9% (inactive). For `Cc1cc(C(=O)O)c(C)cc1C(=O)O`, the growth was 76.8% (inactive). `O=C1/C(=N/O)CCc2ccccc21` was tested, and the growth was 102% (inactive).
